Data taken from PubChem BioAssay AID1117319 (Southern Research Institute, 2015).
In all, about 260,000 compounds went through this assay and about 1,500 (0.58%) were called active. About 5% were inconclusive and are not listed.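 Rule for the calls: active = inhibition above a set limit at one or more doses, reproduced on every date tested; inconclusive = results disagree between test dates, or hit never tested in dose response; inactive = the rest.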 The list is a sample of the results. Potency and affinity values are given separately.

Each molecule was assayed against Virion infectivity factor (Human immunodeficiency virus type 1 group M subtype B (isolate BH10)) + Virion infectivity factor (Human immunodeficiency virus type 1 group M subtype B (isolate BRU/LAI)) + Virion infectivity factor (Human immunodeficiency virus type 1 group M subtype B (isolate PCV12)) + Virion infectivity factor (Human immunodeficiency virus type 1 group M subtype B (isolate HXB2)) + DNA dC->dU-editing enzyme APOBEC-3G (Homo sapiens) (UniProt P69720+P69721+P69722+P69723+Q9HC16) (assay: HIV-1 Vif–A3G interaction blockers – biochemical, TR-FRET, GST-Vif 1-94, biotin-A3G peptide, dose response retest, primary screen (AID 1117319;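 note: Vif residues 1-94 fused to GST binding biotinylated APOBEC3G peptide 110-148; 0% = full assay without inhibitor and 100% = GST in place of GST-Vif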)). Details: TR-FRET GST-Vif / biotin-A3G peptide binding; stronger effect = higher value.
With `NS(=O)(=O)c1ccc(NC(=O)NC2CCCCC2)cc1` the inhibition was 1.56% (inactive). `CSc1oc(-c2ccco2)nc1S(=O)(=O)c1ccc(Br)cc1` was tested, and the inhibition was 6.37% (inactive). In the case of `CSc1oc(-c2ccco2)nc1S(=O)(=O)c1ccc(F)cc1`, the inhibition is reported as 9.31% (inactive). For `Cc1ccc2nc3sc(C(=O)Nc4ccc(N5CCOCC5)cc4)c(N)c3cc2c1`, the inhibition was 12.2% (inactive). In the case of `NC(=O)c1ccc(OCC(F)(F)F)nc1`, the inhibition is reported as -12.4% (inactive). `O=C(NC(=S)N1CCN(c2ccc([N+](=O)[O-])cc2)CC1)c1ccccc1Cl` was tested, and the inhibition was 0.79% (inactive). For `C[C@@H]1CCCCO[C@H](CN(C)C(=O)Nc2cccc3ccccc23)[C@@H](C)CN([C@H](C)CO)C(=O)c2cc(N(C)C)ccc2O1`, the inhibition was 4.84% (inactive). For `CC(=O)N=Cc1c(C)c(C#N)c(=O)n(C)c1O`, the inhibition was 6.56% (inactive). For `Cc1c(/C=N/Nc2ccc(F)cc2)c(O)n(C)c(=O)c1C#N`, the inhibition was 12.3% (inactive). In the case of `O=C(C1CCN(S(=O)(=O)c2ccc3c(c2)OCCO3)CC1)N1CCc2ccccc21`, the inhibition is reported as 24.2% (inactive). `CNS(=O)(=O)c1cc(O)c2c(S(=O)(=O)NC)cccc2c1` was tested, and the inhibition was 1.99% (inactive). `Oc1ccc(Cl)cc1N=Nc1ccccc1` was tested, and the inhibition was 0.9% (inactive). In the case of `COc1ccccc1C(=O)NCCC(=O)Nc1ccc(S(=O)(=O)N2CC(C)CC(C)C2)cc1` (centres undefined), the inhibition is reported as -5.91% (inactive). In the case of `CC(C)OC(=O)CSc1nnc(Cc2ccccc2)n1C`, the inhibition is reported as 1.42% (inactive). `Cc1ccc([N+](=O)[O-])cc1S(=O)(=O)Nc1ccccn1` was tested, and the inhibition was 11.9% (inactive). With `CN(C)C(=O)c1ccc2c(c1)C1C3CCC(C3)C1C(c1ccccc1)N2` (centres undefined) the inhibition was -2.04% (inactive). `O=[N+]([O-])c1ccc(Cl)c2c1C1C=CCC1C(c1ccccn1)N2` (centres undefined) was tested, and the inhibition was -2.51% (inactive). `O=C(O)c1ccc2c(c1)C1C=CCC1C(c1cc3c(cc1Br)OCO3)N2` (centres undefined) was tested, and the inhibition was -3.12% (inactive). With `O=C(O)c1cc(-c2ccccn2)n[nH]1` the inhibition was -8.59% (inactive). In the case of `CC1(C)CC(=O)C2=C(C1)Nc1cc(C(=O)c3ccccc3)ccc1NC2c1ccccn1` (centres undefined), the inhibition is reported as 1.75% (inactive). For `COc1ccc(OC)c(C2Nc3c(Cl)ccc(C(=O)O)c3C3C=CCC32)c1` (centres undefined), the inhibition was -11.5% (inactive). In the case of `Cc1cc([N+](=O)[O-])cc2ncccc12`, the inhibition is reported as 22.2% (inactive). With `Cc1c(CNCCc2ccccc2Cl)c(C(=O)O)c(C)n1-c1ccccc1` the inhibition was -7.23% (inactive). `Cc1ccc(C(=O)NC(=S)Nc2cccc(-c3nc4ccccc4s3)c2)cc1` was tested, and the inhibition was 9.8% (inactive). `CSCCC(NS(=O)(=O)c1ccccc1F)C(=O)NCC(C)(C)N1CCOCC1` (centres undefined) was tested, and the inhibition was 1.29% (inactive). With `O=C(OCc1nc2ccsc2c(=O)[nH]1)c1ccc(Cl)s1` the inhibition was 11.9% (inactive). `CCCCN(C(=O)C(C)(C)Oc1ccc(Cl)cc1)c1c(N)n(CCC)c(=O)[nH]c1=O` was tested, and the inhibition was -3.39% (inactive). `CC(C)CN(CC(C)C)C(=O)Nc1cccc([N+](=O)[O-])c1` was tested, and the inhibition was 0.14% (inactive). With `CCC(C)NC(=O)CSc1nnc(-c2cc(OC)c(OC)c(OC)c2)c(-c2cc(OC)c(OC)c(OC)c2)n1` (centres undefined) the inhibition was 2.7% (inactive). With `NC(=O)NC(=O)CN1C(=O)NC2(CCOc3ccccc32)C1=O` (centres undefined) the inhibition was 5.28% (inactive). In the case of `N=C1C(c2ccccc2)=C(O)CN1c1cccc(O)c1`, the inhibition is reported as 10.9% (inactive). For `O=C1CSc2ccc(C(=O)O)cc2N1`, the inhibition was 10.3% (inactive). In the case of `Cc1ccc2c(c1)[C@H]1OCC[C@H]1[C@@H](c1ccncc1)N2`, the inhibition is reported as 27.8% (inactive). With `CC1Cc2cc(C(=O)O)ccc2O1` (centres undefined) the inhibition was -3.49% (inactive). `COC(=O)c1ccc(C2Nc3ccc(/C(C)=N/NC(=O)C(OC)c4ccccc4)cc3C3C=CCC32)cc1` (centres undefined) was tested, and the inhibition was 11.3% (inactive). In the case of `CCc1ccc2oc(=O)cc(CN3CCN(CCO)CC3)c2c1`, the inhibition is reported as 4.78% (inactive). `CC/C(=N\Nc1ccc([N+](=O)[O-])cc1[N+](=O)[O-])c1ccc(O)cc1` was tested, and the inhibition was -6.92% (inactive). `COc1cccc(-c2nnc3sc(-c4ccccn4)nn23)c1` was tested, and the inhibition was -11.4% (inactive). In the case of `COc1ccc(-c2nn3c(-c4ccccn4)nnc3s2)cc1OC`, the inhibition is reported as 12.7% (inactive). With `COC(=O)c1cc(C)ccc1/C=C1/Cc2c(C)cc(C)cc2C1=O` the inhibition was -4.06% (inactive). `CC1CC1C(=O)OCC(=O)Nc1ncc(Cl)cc1Cl` (centres undefined) was tested, and the inhibition was 6.04% (inactive). With `CCc1cc(=O)n2[nH]c(C)c(-c3ccc(OC)cc3)c2n1` the inhibition was -3.08% (inactive). With `CCCc1cc(=O)n2[nH]c(C)c(-c3ccccc3OC)c2n1` the inhibition was -0.45% (inactive). In the case of `COc1ccc(S(=O)(=O)N2CCC(C(=O)NCCC(=O)NCc3cccnc3)CC2)cc1`, the inhibition is reported as -0.14% (inactive). In the case of `Cc1noc(C)c1CCC(=O)Nc1cc(C(=O)O)ccc1Cl`, the inhibition is reported as 4.29% (inactive). With `Cc1ccc(NC(=O)CN2C(=O)N/C(=C/c3ccc(C)o3)C2=O)cc1` the inhibition was 30.9% (inactive). For `Cc1ccc(NC(=O)CN2C(=O)N/C(=C/c3ccc4c(c3)OCCO4)C2=O)cc1`, the inhibition was -0.54% (inactive). For `N=C1/C(=C\c2ccc(SCc3ccccc3)o2)C(=O)N=C2SC(CC(=O)N3CCOCC3)=NN12`, the inhibition was 18.9% (inactive). For `N=C1/C(=C\c2ccc(SCc3ccccc3)o2)C(=O)N=C2SC=NN12`, the inhibition was 1.67% (inactive). `CCC1=NN2C(=N)/C(=C\c3cccn3-c3ccc(C)c(C)c3)C(=O)N=C2S1` was tested, and the inhibition was 2.9% (inactive). `N=C1/C(=C\c2ccc(OC(=O)c3ccco3)cc2)C(=O)N=C2SC=NN12` was tested, and the inhibition was 2.2% (inactive). With `CCC1=NN2C(=N)/C(=C\c3cccn3-c3ccc(Cl)cc3)C(=O)N=C2S1` the inhibition was 0.75% (inactive). For `CC1=NN2C(=N)/C(=C\c3ccc(SCc4ccccc4)o3)C(=O)N=C2S1`, the inhibition was 26.3% (inactive). In the case of `CCCC1=NN2C(=N)/C(=C\c3cc(C)n(-c4cccc(C)c4)c3C)C(=O)N=C2S1`, the inhibition is reported as -10.2% (inactive). With `CCC1=NN2C(=N)/C(=C/c3c(C)nn(-c4ccccc4)c3Cl)C(=O)N=C2S1` the inhibition was 6.74% (inactive). For `CCn1c(C(=O)O)c(S(=O)(=O)c2ccc(Cl)cc2)c2ccccc21`, the inhibition was -1.5% (inactive). With `Nc1nnc(SCC(=O)OCc2ccccc2)s1` the inhibition was 11.6% (inactive). In the case of `COc1ccc(CCNC(=O)CN2C(=O)NC(c3ccccc3)(c3ccccc3)C2=O)cc1`, the inhibition is reported as 2.71% (inactive). With `COc1ccc(-c2csc(N(CCc3ccccc3)C(=O)COc3ccccc3)n2)cc1` the inhibition was -2.24% (inactive). With `O=C1CC(c2ccccc2)NC(=S)N1` (centres undefined) the inhibition was 0.02% (inactive). For `Cc1ccc(/C=c2\sc3n(c2=O)CN(c2cccc(Br)c2)CN=3)o1`, the inhibition was 27.7% (inactive). In the case of `Cc1onc(-c2ccccc2)c1C(=O)N1CCN(c2ccc([N+](=O)[O-])cc2)CC1`, the inhibition is reported as -0.35% (inactive). `O=C1N(Cc2cccc(Cl)c2)C[C@@H]2C[C@@H](c3c[nH]c4ccccc34)N3CCC[C@@]123` was tested, and the inhibition was 0.3% (inactive). For `Cc1ccc(C(=O)OCC(=O)NCc2ccccc2)cc1S(=O)(=O)N1CCCCC1`, the inhibition was -8.21% (inactive). With `Cn1c(N2C(=O)CC(Cc3ccccc3)C2=O)nc2ccccc21` (centres undefined) the inhibition was -1.11% (inactive). With `O=C1NC(=S)SC1=Cc1ccccc1Cl` the inhibition was 1.68% (inactive). For `O=C1NC(=O)C(=Cc2ccco2)S1`, the inhibition was -2.41% (inactive). For `Cc1sc2ncn(-n3c(C)ccc3C)c(=O)c2c1C`, the inhibition was 5.69% (inactive). For `COc1ccccc1-n1c(CNC(=O)c2ccco2)nnc1SCC(=O)Nc1ccc(F)cc1`, the inhibition was -4.03% (inactive). With `O=c1[nH]c(=S)[nH]c2nccnc12` the inhibition was -0.53% (inactive). For `Cc1nc2[nH]c(=S)[nH]c(=O)c2nc1C`, the inhibition was 17.2% (inactive). For `COc1cc(C(=O)Nc2c(C)cc(C)cc2C)c([N+](=O)[O-])cc1OC`, the inhibition was -0.83% (inactive). With `O=C(CCc1nnc(CCCCc2ccccc2)o1)N1CCCC(O)C1` (centres undefined) the inhibition was 20% (inactive). With `O=C(CNc1n[nH]c(=O)[nH]c1=O)N/N=C/c1ccccc1` the inhibition was -4.54% (inactive). In the case of `COc1cc(/C=N/NC(=O)CNc2n[nH]c(=O)[nH]c2=O)ccc1OCc1ccccc1`, the inhibition is reported as 2.21% (inactive). For `COc1ccc(C(CNC(=O)c2ccc(OCC3CCCO3)cc2)N2CCOCC2)cc1` (centres undefined), the inhibition was -4.51% (inactive). With `CCCn1c(NC(=O)CSCC(=O)Nc2cc(C)on2)nc2ccccc21` the inhibition was -0.74% (inactive). `c1coc(Cn2c(-c3ccco3)nc3ccccc32)c1` was tested, and the inhibition was 6.18% (inactive). For `COc1ccc2nc3c(nc2c1)CCCC3`, the inhibition was -1.28% (inactive). For `c1coc(-c2nc3ccccc3s2)c1`, the inhibition was 1.82% (inactive). In the case of `CCn1c(-c2ccco2)nc2ccccc21`, the inhibition is reported as 0.82% (inactive). With `S=c1nc(-c2ccco2)[nH][nH]1` the inhibition was 6.53% (inactive). For `c1coc(-c2ncc[nH]2)c1`, the inhibition was 0.85% (inactive). `COc1ccc2nc3ccccc3nc2c1` was tested, and the inhibition was 0.36% (inactive). For `c1coc(-c2cnc3ccccc3n2)c1`, the inhibition was -5.45% (inactive). `COc1ccc(N(C(=O)c2ccco2)C(C(=O)NC2CCCC2)c2ccco2)cc1OC` (centres undefined) was tested, and the inhibition was 0.94% (inactive). With `COc1ccccc1/C=C/C(=O)OCC(=O)NC(=O)NC1CCCC1` the inhibition was -1.97% (inactive). With `CCn1cc(Cl)c(C(=O)Nc2cccc(C(F)(F)F)c2)n1` the inhibition was -0.07% (inactive). For `CC1(C)CC(NC(=O)COc2ccc([N+](=O)[O-])cc2)CC(C)(C)N1`, the inhibition was -0.99% (inactive). For `CC(C(=O)O/N=C(\N)c1cccnc1)c1ccc([N+](=O)[O-])cc1` (centres undefined), the inhibition was -1.85% (inactive). For `COc1cc(/C=C/C(=O)OCC(=O)c2ccc(S(=O)(=O)N3CCCCC3)cc2)cc(OC)c1OC`, the inhibition was -29.8% (inactive). In the case of `Cc1ccc(OCCSc2nc(NC(C)C)nc(NC(C)C)n2)cc1`, the inhibition is reported as -8.83% (inactive). In the case of `CC(C)(C)NC(=O)CN1CCN(C(=O)CCl)CC1`, the inhibition is reported as -2.69% (inactive). With `Cc1oc2ccc(O)c(CN3CCOCC3)c2c1C(C)O` (centres undefined) the inhibition was -6.07% (inactive).
